# Assay results published in PubChem BioAssay.
# Active and inactive are the calls of the source. Unless noted, no rule for the calls is given here.
# Key:
# [1] = A549 cell viability effects, profiling panel, calcein-AM fluorescence, 48 h, basal (AID 1162); conditions: higher = more signal; also: test concentration not given here
# [2] = adipocyte viability effects, profiling panel, cell-based, 3T3-L1 adipocytes, calcein-AM fluorescence, 48 h, basal (AID 1163); conditions: 3T3-L1 adipocytes viability, higher = more signal; also: test concentration not given here
# [3] = HepG2 cell viability effects, profiling panel, calcein-AM fluorescence, 48 h, basal (AID 1164); conditions: higher = more signal; also: test concentration not given here
# [4] = MM1S cell viability effects, profiling panel, calcein-AM fluorescence, 48 h, basal (AID 1165); conditions: higher = more signal;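 also: viability of MM1S multiple myeloma cells under basal unstimulated conditions; test concentration not given here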
# [5] = basal RPMI8226 viability, no added stimulus, profiling panel, cell-based, calcein-AM fluorescence, 48 h, PK04 Diversity Set (AID 1166); conditions: RPMI8226 myeloma viability, higher = more signal;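 also: cells grown under basal conditions without added stimulus; test concentration not given here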
# [6] = basal HepG2 mitochondrial membrane potential changes, profiling panel, cell-based, JC-1 fluorescence, 24 h, 100 nL compound (AID 1167); conditions: higher = more signal; also: test concentration not given here
# [7] = basal 3T3-L1 adipocyte mitochondrial potential changes, profiling panel, cell-based, JC-1 fluorescence, 3T3-L1 adipocytes, 24 h, 100 nL compound (AID 1168); conditions: JC-1 mitochondrial fluorescence, higher = more signal, called active from +8 up or from −8 down; also: test concentration not given here
# [8] = basal RPMI8226 mitochondrial membrane potential changes, profiling panel, cell-based, JC-1 fluorescence, 24 h, 100 nL compound (AID 1169); conditions: RPMI8226 myeloma, JC-1 mitochondrial potential fluorescence, higher = more signal; also: test concentration not given here
# [9] = basal MM1S mitochondrial membrane potential changes, profiling panel, cell-based, JC-1 fluorescence, 24 h, 100 nL compound (AID 1170); conditions: higher = more signal; also: test concentration not given here
# [10] = A549 lung cancer cell viability effects, profiling panel, resazurin fluorescence, 24 h, PK04 Diversity Set (AID 1171); conditions: higher = more signal, called active from +8 up or from −8 down; also: test concentration not given here
# [11] = HepG2 liver cancer cell viability effects, profiling panel, resazurin fluorescence, 24 h, PK04 Diversity Set (AID 1172); conditions: higher = more signal; also: test concentration not given here
# [12] = basal S. cerevisiae growth modulation, no modifier, primary screen, OD600, strain BY4716, 24 h, basal condition (AID 1173); conditions: OD600, 24 h, higher = more signal, called active from +8 up or from −8 down
# [13] = MM1S myeloma cell viability, profiling panel, resazurin fluorescence, basal, 24 h, PK04 Diversity Set (AID 1174); conditions: higher = more signal, called active from +8 up or from −8 down;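 also: MM1S multiple myeloma cell line; test concentration not given here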
# [14] = biological target: Dihydroorotate dehydrogenase (quinone), mitochondrial (Plasmodium falciparum (isolate 3D7)) (UniProt Q08210); assay: PfDHODH enzyme inhibitors, primary screen, biochemical, C-terminal His tag, absorbance 600 nm (AID 1175); conditions: DCIP absorbance 600 nm, higher = more signal, called active from +8 up or from −8 down;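 also: recombinant parasite enzyme with a five histidine tag at its C terminus; test concentration not given here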
# Dihydroorotate dehydrogenase (quinone), mitochondrial (Plasmodium falciparum (isolate 3D7)), sequence (Q08210 whole entry, looked up): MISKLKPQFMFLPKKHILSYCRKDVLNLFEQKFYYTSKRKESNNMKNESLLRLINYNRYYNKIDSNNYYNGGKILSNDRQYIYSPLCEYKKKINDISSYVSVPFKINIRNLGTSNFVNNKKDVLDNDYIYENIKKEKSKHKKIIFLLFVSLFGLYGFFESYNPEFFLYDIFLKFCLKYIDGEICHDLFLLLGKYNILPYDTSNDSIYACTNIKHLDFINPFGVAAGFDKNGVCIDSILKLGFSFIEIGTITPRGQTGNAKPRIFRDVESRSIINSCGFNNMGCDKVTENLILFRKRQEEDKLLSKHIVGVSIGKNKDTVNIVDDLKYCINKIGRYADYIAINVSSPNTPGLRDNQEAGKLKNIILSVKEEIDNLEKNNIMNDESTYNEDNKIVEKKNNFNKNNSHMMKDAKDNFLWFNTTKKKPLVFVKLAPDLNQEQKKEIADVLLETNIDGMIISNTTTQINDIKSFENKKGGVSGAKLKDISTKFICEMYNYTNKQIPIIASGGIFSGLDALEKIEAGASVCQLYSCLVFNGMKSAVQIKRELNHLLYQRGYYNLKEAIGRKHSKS
# [15] = P. aeruginosa biofilm formation inhibitors, primary screen, strain PAO1, LB-PBS medium, absorbance 600 nm (AID 1176); also: test concentration not given here; conditions: P. aeruginosa PAO1 growth/biofilm, A600, 12 h; higher = more signal
# [16] = S. cerevisiae RM11-1a growth modifiers, primary screen, strain RM11-1a, OD600, basal, 24 h (AID 1177); conditions: OD600, 24 h, higher = more signal, called active from +8 up or from −8 down;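 also: cultures grown under basal conditions with no added stressor; test concentration not given here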
# [17] = E. coli acrAB mutant growth effects, primary screen, E. coli filamentation inducers, strain DRC39, OD650, 24 h (AID 1178); conditions: higher = more signal, called active from +8 up or from −8 down;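 also: growth measured as culture turbidity by optical density at 650 nm; test concentration not given here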
# [18] = E. coli acrAB mutant growth effects, primary screen, E. coli filamentation inducers, strain DRC39, OD650, 48 h (AID 1179);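 also: screen aims at cell division blockers that make cells filament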; conditions: E. coli DRC39 delta-acrAB growth, higher = more signal, called active from +8 up or from −8 down
# [19] = RPMI8226 myeloma cell viability, profiling panel, resazurin fluorescence, basal, 24 h, PK04 Diversity Set (AID 1180); conditions: higher = more signal;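 also: RPMI8826 multiple myeloma cell line at 5000 cells per well; test concentration not given here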
# [20] = biological target: E3 ubiquitin-protein ligase XIAP (Homo sapiens) (UniProt P98170); assay: XIAP binders, primary screen, biophysical, small-molecule microarray, fluorescence 635 nm (AID 1181); conditions: small-molecule microarray binding, higher = more signal;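 also: score merges 667 nm emission and signal to noise over triplicate slides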
# E3 ubiquitin-protein ligase XIAP (Homo sapiens), sequence (P98170 whole entry, looked up): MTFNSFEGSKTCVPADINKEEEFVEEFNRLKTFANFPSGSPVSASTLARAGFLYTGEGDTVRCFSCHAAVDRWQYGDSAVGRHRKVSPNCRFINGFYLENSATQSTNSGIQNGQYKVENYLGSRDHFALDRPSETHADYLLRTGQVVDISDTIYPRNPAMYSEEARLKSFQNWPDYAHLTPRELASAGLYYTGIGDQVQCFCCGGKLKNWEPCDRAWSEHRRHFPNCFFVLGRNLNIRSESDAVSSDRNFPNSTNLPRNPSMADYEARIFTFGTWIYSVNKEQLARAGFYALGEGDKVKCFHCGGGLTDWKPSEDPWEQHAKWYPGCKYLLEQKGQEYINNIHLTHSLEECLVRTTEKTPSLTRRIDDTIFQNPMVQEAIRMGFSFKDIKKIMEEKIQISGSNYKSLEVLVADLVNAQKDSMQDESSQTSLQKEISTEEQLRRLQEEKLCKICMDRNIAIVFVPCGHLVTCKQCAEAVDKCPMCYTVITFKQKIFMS
Compound,z-score [1],z-score [2],z-score [3],z-score [4],z-score [5],z-score [6],z-score [7],z-score [8],z-score [9],z-score [10],z-score [11],z-score [12],z-score [13],composite z-score [14],z-score [15],z-score [16],z-score [17],z-score [18],z-score [19],composite z-score [20]
Cc1ccc(S[C@]2(C(=O)O)CC(=O)N(Cc3ccccc3Cl)[C@@H]2c2ccc(CO)cc2I)cc1,-0.794,-0.551,-0.828,-2.94,-2.92,-0.508,-1.14 (inactive),-0.615,-0.589,0.459 (inactive),0.457,-3.19 (inactive),-3.07 (inactive),0.297 (inactive),1.15 (inactive),-0.78 (inactive),0.0071 (inactive),-0.26 (inactive),-2.19,-0.0388
CO[C@H]1O[C@H](CO)[C@@H](OC(=O)Nc2ccccc2-c2ccccc2)[C@H](OC(=O)Nc2ccc3c(c2)OCO3)[C@H]1OC(=O)Nc1ccc2c(c1)OCO2,0.673,-0.31,-0.521,-1.02,-2.75,0.844,1.48 (inactive),-1.01,0.823,0.262 (inactive),-0.396,1.66 (inactive),-0.262 (inactive),-0.763 (inactive),3.65 (inactive),2.5 (inactive),1.2 (inactive),0.0265 (inactive),-0.564,0.25
CCCCN1CC=CC23O[C@@H]4/C=C\CCC(C)OC(=O)C4[C@H]2C(=O)N(C(CO)C(C)C)[C@@H]3C1=O (stereo not given in full),0.0282,-0.21,0.519,1.61,-0.773,-0.403,-1.27 (inactive),0.0795,-0.676,-0.0227 (inactive),0.229,0.844 (inactive),0.382 (inactive),-1.29 (inactive),0.991 (inactive),0.164 (inactive),0.375 (inactive),0.156 (inactive),-0.0048,0.48
[N-]=[N+]=Nc1ccccc1C[C@]1(C(N)=O)N=C(c2ccc(OCCCO)cc2)O[C@H]1c1ccccc1N=[N+]=[N-],-1.47,1.32,-1.84,-2.29,-3.48,-1.04,-0.981 (inactive),-1.21,-0.825,-1.36 (inactive),-0.0314,-2.88 (inactive),-1.55 (inactive),-0.398 (inactive),-0.193 (inactive),-0.315 (inactive),0.892 (inactive),-0.142 (inactive),-1.64,-0.248
[N-]=[N+]=NCc1ccccc1[C@H]1OC(c2ccc(OCCCO)cc2)=N[C@@]1(CCS(=O)(=O)c1ccccc1)C(=O)N1CCCCC1,0.481,1.03,-0.0898,-0.133,-0.946,-0.0617,1.04 (inactive),-1.11,-1.11,-0.743 (inactive),-0.0145,0.285 (inactive),-1.55 (inactive),0.716 (inactive),0.659 (inactive),1.77 (inactive),-0.132 (inactive),-0.846 (inactive),-0.661,0.0593
COCCOC(=O)N1C(=O)[C@@]2(c3cc(C#CC4=CCCCC4)ccc31)[C@H](c1ccc(OCCO)cc1)N1[C@H](c3ccccc3)[C@H](c3ccccc3)OC(=O)[C@H]1[C@@H]2C(=O)NC[C@H](O)c1ccccc1,0.148,0.72,0.688,-1.54,-2.03,-0.9,0.758 (inactive),-0.784,-0.964,0.607 (inactive),0.334,2.36 (inactive),-0.363 (inactive),0.184 (inactive),3.6 (inactive),2.83 (inactive),-0.441 (inactive),-0.16 (inactive),-0.48,-0.12
N#Cc1ccc(C(O)C2C=CC3C(=O)N(c4ccccc4)C(=O)C3N2Nc2ccccc2)cc1 (stereo not given),-0.26,0.744,-0.638,0.41,-0.153,-0.651,0.693 (inactive),0.173,-0.482,-1 (inactive),-0.888,-2.46 (inactive),-0.697 (inactive),-0.561 (inactive),1.06 (inactive),-0.433 (inactive),0.366 (inactive),0.0165 (inactive),-0.196,0.0537
O=C(NCc1ccccc1)[C@@H]1c2ccccc2C(=O)N(Cc2ccccc2C(F)(F)F)[C@H]1c1ccc(CO)cc1,0.369,0.275,1.53,0.0209,-0.133,2.36,-0.182 (inactive),0.744,-0.962,-0.307 (inactive),-0.431,0.036 (inactive),-0.433 (inactive),0.154 (inactive),1.19 (inactive),0.0858 (inactive),0.232 (inactive),0.56 (inactive),-0.137,-0.107
CC(C)Cc1ccc(CN2CC[C@@H](NC(=O)Nc3ccccc3)C2)cc1,-4.11,-1.07,-4.91,-3.11,-4.03,-2.75,0.465 (inactive),-1.11,-3.26,-2.79 (inactive),-5.14,-17.3 (active),-9.38 (active),0.545 (inactive),0.294 (inactive),-4.95 (inactive),0.451 (inactive),-0.748 (inactive),-4.87,-0.209
